# Experimental data as given in the supplement of paper PMC9135407.
# “And” between values parts separate entries of the source, which are not always exact repeats. Identical values can stand only once. Counter-ions that a name gives are not always drawn. Out of some 5,800 compounds screened, about 620 (11%) showed activity. The full list was thinned out, with actives kept by preference. Unmarked numbers belong to inactive results.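 How the source made its calls: active = score above a cut-off or among the top three wells of a plate; in these data no inactive exceeds 0.85.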
# Test system: primary human hepatic stellate cells (donor 1)
# Assay: scaled lipid accumulation score (0 = DMSO-like, 1 = nortriptyline-like); higher = stronger HSC inactivation (lipid re-accumulation), active = hit call of the paper
# Details: 48 h
# [1] = library stock concentration: 1 mM
# [2] = library stock concentration: 10 mM
# [3] = library stock concentration: 3.33 mM
structure (smiles),measurement,setting,value
"CCCCC/C=C\C/C=C\C/C=C\C/C=C\CCCC(=O)N(C)C [Arachidonoyl-N,N-dimethyl amide]",scaled lipid accumulation score,[1],0.01
CC(N)C(O)c1ccccc1 (configuration not stated) [Phenylpropanolamine],scaled lipid accumulation score,library stock concentration: 13.2 mM,≤ 0
CC(N)C(O)c1ccccc1 (configuration not stated) [Phenylpropanolamine hydrochloride],scaled lipid accumulation score,,≤ 0
same,scaled lipid accumulation score,library stock concentration: 10.7 mM,≤ -0.001
C=C[C@H]1CN2CC[C@H]1C[C@H]2[C@H](OC(=O)OCC)c1ccnc2ccc(OC)cc12 [Quinine ethyl carbonate],scaled lipid accumulation score,library stock concentration: 5 mM,≤ -0.001
same,scaled lipid accumulation score,[2],0.318
CC(C)[C@@]1(NC(=O)[C@@H]2C[C@@H]3c4cccc5[nH]cc(c45)C[C@H]3N(C)C2)O[C@@]2(O)[C@@H]3CCCN3C(=O)[C@H](Cc3ccccc3)N2C1=O [Dihydroergocristine mesylate],scaled lipid accumulation score,,0.232
same,scaled lipid accumulation score,[2],0.54
CN1C[C@H](C(=O)N[C@]2(C)O[C@@]3(O)[C@@H]4CCCN4C(=O)[C@H](Cc4ccccc4)N3C2=O)C[C@@H]2c3cccc4[nH]cc(c34)C[C@H]21 [Dihydroergotamine tartrate],scaled lipid accumulation score,,0.119
CN1C[C@H](C(=O)N[C@]2(C)O[C@@]3(O)[C@@H]4CCCN4C(=O)[C@H](Cc4ccccc4)N3C2=O)C[C@@H]2c3cccc4[nH]cc(c34)C[C@H]21 [Dihydroergotamine mesylate],scaled lipid accumulation score,library stock concentration: 2.9 mM,≤ 0
same,scaled lipid accumulation score,[2],0.16 and 0.216
CN1C[C@H](C(=O)N[C@]2(C)O[C@@]3(O)[C@@H]4CCCN4C(=O)[C@H](Cc4ccccc4)N3C2=O)C[C@@H]2c3cccc4[nH]cc(c34)C[C@H]21.CS(=O)(=O)O [Dihydroergotamine methanesulfonate],scaled lipid accumulation score,[2],1.06 (active)
FC(F)(F)c1cccc(C2=CCN(CCc3ccc4ccccc4c3)CC2)c1 [Xaliproden hydrochloride],scaled lipid accumulation score,[2],0.229
CC(N)Cc1cnc[nH]1 (configuration not stated),scaled lipid accumulation score,[2],0.028
CN1CC[C@]23CCCC[C@H]2[C@H]1Cc1ccc(O)cc13,scaled lipid accumulation score,library stock concentration: 9.9 mM,≤ 0
CC(=O)O[C@H]1C[C@@H]2CC[C@@H]3[C@H](CCC4(C)[C@H]3C[C@H]([N+]3(C)CCCCC3)[C@@H]4OC(C)=O)C2(C)C[C@@H]1[N+]1(C)CCCCC1 (some centres not stated) [Pancuronium Br],scaled lipid accumulation score,library stock concentration: 3.5 mM,≤ -0.006
Cc1[nH]nc2ccc(-c3cncc(OC[C@@H](N)Cc4c[nH]c5ccccc45)c3)cc12,scaled lipid accumulation score,library stock concentration: 80 uM,0.308
same,scaled lipid accumulation score,library stock concentration: 2 mM,0.593
same,scaled lipid accumulation score,[2],0.427
Cc1n[nH]c2ccc(-c3cncc(OC[C@@H](N)Cc4c[nH]c5ccccc45)c3)cc12,scaled lipid accumulation score,library stock concentration: 400 uM,1 (active)
CNC(Cc1c[nH]c2ccccc12)C(=O)O (configuration not stated) [Abrine (l)],scaled lipid accumulation score,[2],≤ 0
C[N+]1(C)C2CCC1CC(OC(=O)c1c[nH]c3ccccc13)C2 (configuration not stated) [3-Tropanylindole-3-carboxylate methiodide],scaled lipid accumulation score,[2],≤ 0
Cn1cc(C(=O)C(=O)N[C@H]2CN3CCC2CC3)c2ccccc21,scaled lipid accumulation score,[2],0.403
O=C(N[C@H]1CN2CCC1CC2)c1ccc(Cl)cc1,scaled lipid accumulation score,[2],≤ -0.001 and 0.156
c1ccc2c(c1)Sc1ccccc1N2CC1CN2CCC1CC2 (configuration not stated),scaled lipid accumulation score,[2],1.03 (active)
COc1cc2c(cc1OC)[C@@]13CCN4CC5=CCO[C@H]6CC(=O)N2[C@H]1[C@H]6[C@H]5C[C@H]43 [Brucine],scaled lipid accumulation score,library stock concentration: 5.1 mM,≤ 0
same,scaled lipid accumulation score,[2],≤ 0
O=c1c2ccccc2[se]n1-c1ccccc1 [Ebselen] [listing 1 of 3 here],scaled lipid accumulation score,[1],≤ 0
O=c1c2ccccc2[se]n1-c1ccccc1 [Ebselen] [listing 2 of 3 here],scaled lipid accumulation score,,0.867 (active)
O=c1c2ccccc2[se]n1-c1ccccc1,scaled lipid accumulation score,[2],1.07 (active)
O=c1c2ccccc2[se]n1-c1ccccc1 [Ebselen] [listing 3 of 3 here],scaled lipid accumulation score,library stock concentration: 18.2 mM,0.952 (active)
CNC1=Nc2ccc(Cl)cc2C(c2ccccc2)=[N+]([O-])C1,scaled lipid accumulation score,[2],0.036
CCCCC/C=C\C/C=C\C/C=C\C/C=C\CCCCOC(CO)CO [2-Arachidonyl Glycerol ether],scaled lipid accumulation score,[1],≤ 0
COc1ccc2cc(C(C#N)OC(=O)OCC3OC3c3ccccc3)ccc2c1 (configuration not stated) [Epoxy Fluor 7],scaled lipid accumulation score,[1],0.009
Cc1cc2c(C(C)C)c(O)c(O)c(C=O)c2c(O)c1-c1c(C)cc2c(C(C)C)c(O)c(O)c(C=O)c2c1O [listing 1 of 2 here],scaled lipid accumulation score,[3],≤ 0
same,scaled lipid accumulation score,[2],0.142
Cc1cc2c(C(C)C)c(O)c(O)c(C=O)c2c(O)c1-c1c(C)cc2c(C(C)C)c(O)c(O)c(C=O)c2c1O [Gossypol],scaled lipid accumulation score,,≤ 0
same,scaled lipid accumulation score,[3],0.016
same,scaled lipid accumulation score,[2],0.824 and 0.57
Cc1cc2c(C(C)C)c(O)c(O)c(C=O)c2c(O)c1-c1c(C)cc2c(C(C)C)c(O)c(O)c(C=O)c2c1O [listing 2 of 2 here],scaled lipid accumulation score,[2],0.999 (active)
CC(N)Cc1ccc(O)cc1 (configuration not stated) [Hydroxyamphetamine hydrobromide],scaled lipid accumulation score,[2],≤ 0
CC(C)=CCC[C@]1(C)C=Cc2c(O)c3c(c(CC=C(C)C)c2O1)O[C@]12C(=C[C@@H]4C[C@H]1C(C)(C)O[C@@]2(C/C=C(/C)C(=O)O)C4=O)C3=O [Gambogic acid],scaled lipid accumulation score,[2],0.672
CCCCCCC(C)(C)c1cc(OC)c2c(c1)OC(C)(C)[C@@H]1CC=C(C)C[C@@H]21,scaled lipid accumulation score,[1],≤ 0
O=C1CSC(c2ccccc2Cl)c2cc(Cl)ccc2N1 (configuration not stated),scaled lipid accumulation score,[2],≤ -0.006
same,scaled lipid accumulation score,library stock concentration: 15.4 mM,0.158
CC[C@@]1([C@H]2O[C@H]([C@H]3O[C@@](O)(CO)[C@H](C)C[C@@H]3C)C[C@H]2C)CC[C@H]([C@@]2(C)CC[C@]3(C[C@H](O)[C@@H](C)[C@@H]([C@H](C)[C@H](OC)[C@@H](C)C(=O)O)O3)O2)O1 [Monensin sodium],scaled lipid accumulation score,library stock concentration: 7.2 mM,0.508
CC[C@@]1([C@@H]2O[C@@H]([C@H]3O[C@@](O)(CO)[C@H](C)C[C@@H]3C)C[C@@H]2C)CC[C@H]([C@]2(C)CC[C@]3(C[C@H](O)[C@@H](C)[C@@H]([C@@H](C)[C@@H](OC)[C@H](C)C(=O)O)O3)O2)O1 [Monensin sodium salt],scaled lipid accumulation score,,0.541
